For 21 compounds, growth inhibition results are on record in PubChem BioAssay (NCI).

SMILES strings stand for the structures. About 79,000 compounds went through this panel and 15% of them were active in at least one assay; those are over-represented in the sample as a whole. Values without a mark were called inactive. Calls of active or inactive are those of the source. No stated cut-off is given here; in the data, active means growth inhibition above about 70%; inactive means the rest.

Experiment [1] is described as follows: NCI Yeast Anticancer Drug Screen. Data for the rad50 strain (AID 155).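 Further: 0% = growth of vehicle-only cultures of the same strain.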 The following applies: S. cerevisiae rad50 strain growth inhibition; at 50.0 µM; stronger effect = higher value. The method, boiled down:
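Relative growth inhibition (compound vs vehicle) was measured in yeast with a defined repair-gene alteration.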

Experiment [2] can be described thus: NCI Yeast Anticancer Drug Screen. Data for the mec2-1 strain (AID 157). The following applies: S. cerevisiae mec2-1 strain, at 50.0 µM, stronger effect = higher value. The method, boiled down:
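Test agents were screened against the mec2-1 yeast strain, with defined DNA repair or cell cycle alteration. Growth was scored as inhibition against vehicle-only controls.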

The nature of experiment [3]: NCI Yeast Anticancer Drug Screen. Data for the sgs1 mgt1 strain (AID 161).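 Further: 0% = growth of cultures given vehicle only.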 The following applies: S. cerevisiae sgs1 mgt1 strain, at 50.0 µM, stronger effect = higher value. Summed up: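 Test agents were incubated with a DNA-repair-mutant yeast strain. Growth was then read and compared against vehicle-treated controls.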
A short description of experiment [4]: NCI Yeast Anticancer Drug Screen. Data for the cln2 rad14 strain (AID 165).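 Further: 0% = growth equal to vehicle treated cultures.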 The following applies: S. cerevisiae cln2 rad14 strain, at 50.0 µM, stronger effect = higher value. The method, boiled down:
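Growth of compound-exposed yeast (cln2 rad14 genotype) measured and expressed as inhibition relative to vehicle.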

A short description of experiment [5]: NCI Yeast Anticancer Drug Screen. Data for the bub3 strain (AID 167). The following applies: S. cerevisiae bub3 mutant strain, at 50.0 µM, stronger effect = higher value. The method, boiled down:
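Screening used yeast with an engineered genetic alteration affecting cell cycle control. Compound-exposed cultures were compared with vehicle cultures, and reduced growth was taken as inhibition.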

The nature of experiment [6]: NCI Yeast Anticancer Drug Screen. Data for the mlh1 rad18 strain (AID 175). To be noted: S. cerevisiae mlh1 rad18 strain growth inhibition; at 50.0 µM; stronger effect = higher value. Summed up: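 In this whole-cell yeast screen, a strain with altered DNA damage repair is challenged with compound, and its growth is measured against matched vehicle-treated controls.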

Consider `O=C(c1ccccc1)c1nc2c(Cl)ccc(Cl)c2cc1C(Br)Br`, for which the growth inhibition was 37.1% in experiment [1]; 20.8% in experiment [2]; 44% in experiment [3]; 45.2% in experiment [4]; 38.1% in experiment [5]; 44.1% in experiment [6].

With `O=c1ccn(/C=C\c2nc3ccccc3[nH]c2=O)c(=S)[nH]1`, the growth inhibition in experiment [1] is -37.8%; in experiment [2], -27.3%; in experiment [3], -35.9%; in experiment [4], 13.7%; in experiment [5] it was -17.5%; in experiment [6], -40.4%.

On to `c1ccc(C2N3CCCCC3[C@@H]3c4[nH]c5ccccc5c4CCN23)nc1` (stereo partly specified), for which the growth inhibition is -26.8% in experiment [1]; -36.5% in experiment [2]; -6.5% in experiment [3]; 13.3% in experiment [4]; -25.9% in experiment [5]; -4.1% in experiment [6].

For the compound `CCCCON1C[C@H](OC(C)=O)C(OC(C)=O)[C@H](OC(C)=O)C1` (stereo partly specified), the growth inhibition was -44.8% in experiment [1]; -15.9% in experiment [2]; -39.1% in experiment [3]; -10.4% in experiment [4]; 16.9% in experiment [5]; -24.6% in experiment [6].

On to `O=c1[nH]c2cccnc2[nH]c1=O`, for which the growth inhibition was -8% in experiment [1]; -44% in experiment [2]; -32.8% in experiment [3]; 4% in experiment [4]; -32.5% in experiment [5]; -2.05% in experiment [6].

Consider `CCCCOC(=O)NC(=O)c1cn(CCCOC(=O)CCCCCCCCC(=O)OCCCn2cc(C(=O)NC(=O)OCCCC)c(=O)n(C)c2=O)c(=O)n(C)c1=O`, for which the growth inhibition is -3.9% in experiment [1]; -10.9% in experiment [2]; -10.7% in experiment [3]; 12.2% in experiment [4]; 14.3% in experiment [5]; -5.55% in experiment [6].

For `NC(=O)CCN(CCC(N)=O)c1ccc2c(c1)C(=O)c1ccccc1-2`, the growth inhibition is -7.3% in experiment [1]; -6.05% in experiment [2]; -8% in experiment [3]; -22.9% in experiment [4]; 15.5% in experiment [5]; -14.9% in experiment [6].

Regarding `CCOC(C#CC(=O)C(C)C)OCC`, the growth inhibition in experiment [1] was -17.2%; in experiment [2], 3.15%; in experiment [3], 0.85%; in experiment [4], 2.25%; in experiment [5], 27.4%; in experiment [6], 19.4%.

For `CS(=O)(=O)OC1COC(c2ccccc2)OC1C1OC(c2ccccc2)OCC1OS(C)(=O)=O` (stereo unspecified), the growth inhibition was -26.7% in experiment [1]; -3.85% in experiment [2]; -31.9% in experiment [3]; -4% in experiment [4]; -0.9% in experiment [5]; -7.25% in experiment [6].

Consider `CCCCCCC(C)(O)C(C)O` (stereo unspecified), for which the growth inhibition is 27.8% in experiment [1]; 8.5% in experiment [2]; 24.2% in experiment [3]; 14.9% in experiment [4]; 12.2% in experiment [5]; 9.2% in experiment [6].

Turning to `CCOC(=O)C1=C(C)c2ccccc2OC1C(=O)O` (stereo unspecified), the growth inhibition is 4.55% in experiment [1]; 11.1% in experiment [2]; 16.8% in experiment [3]; -23.4% in experiment [4]; -13.1% in experiment [5]; -10.3% in experiment [6].

For `COc1ccc(C(C)=O)cc1CO/N=C1\CSCc2ccccc21`, the growth inhibition is 22.9% in experiment [1]; 12.4% in experiment [2]; 34.5% in experiment [3]; 22.4% in experiment [4]; 48.2% in experiment [5]; 12.2% in experiment [6].

For `CC(=O)c1cc(C)ccc1Br`, the growth inhibition was 7.2% in experiment [1]; 6.65% in experiment [2]; -16.3% in experiment [3]; 0.5% in experiment [4]; -7.85% in experiment [5]; 7.35% in experiment [6].

As to `c1ccc(C[S][Sn]([c]2ccccc2)([c]2ccccc2)[c]2ccccc2)cc1`, the growth inhibition in experiment [1] was 97.5% (active); in experiment [2], 96.2% (active); in experiment [3], 97% (active); in experiment [4] it was 94.4% (active); in experiment [5], 97% (active); in experiment [6] it was 93% (active).

On to `Cc1ccc(S(=O)(=O)OCC2COC(C(C)C)OC2)cc1` (stereo unspecified), for which the growth inhibition is 5.45% in experiment [1]; -2.95% in experiment [2]; 9.3% in experiment [3]; 2.15% in experiment [4]; 48% in experiment [5]; -1.25% in experiment [6].

Take `Cc1ncc([N+](=O)[O-])n1CCCl`: the growth inhibition is -1.8% in experiment [1]; 12.2% in experiment [2]; 3.35% in experiment [3]; -27.2% in experiment [4]; -0.15% in experiment [5]; -4.35% in experiment [6].

As to `Cn1c2ccccc2c2nn3cnnc3nc21`, the growth inhibition in experiment [1] was 18.1%; in experiment [2], 41.3%; in experiment [3], -3.3%; in experiment [4], 25.5%; in experiment [5], 22.1%; in experiment [6], -1.95%.

In the case of `CCCCCCCCCSc1nc2ccc(N=Cc3ccccc3O)cc2s1`, the growth inhibition was -2.85% in experiment [1]; -6.8% in experiment [2]; -23.5% in experiment [3]; -10.1% in experiment [4]; 1.3% in experiment [5]; -40.6% in experiment [6].

Turning to `CN1CCCC1`, the growth inhibition is 2.05% in experiment [1]; 8.8% in experiment [2]; -2.15% in experiment [3]; 1.1% in experiment [4]; 16.6% in experiment [5]; -8.2% in experiment [6].

Regarding `CCC(C(=O)O)=C1CCCCC1`, the growth inhibition is 11.1% in experiment [1]; -8.15% in experiment [2]; -0.35% in experiment [3]; 9.15% in experiment [4]; 5.85% in experiment [5]; -3.9% in experiment [6].

As to `CCOC(=O)c1nc2ccc(C(F)(F)F)cc2nc1Nc1ccc(OC)c(OC)c1`, the growth inhibition in experiment [1] was -16.7%; in experiment [2], -11.9%; in experiment [3] it was -15.7%; in experiment [4], -6.15%; in experiment [5] it was -17.4%; in experiment [6] it was -8.75%.
